Results taken from PubChem BioAssay AID2685 (National Center for Advancing Translational Sciences (NCATS), 2010).
Hit rate of the full screen: of about 320,000 compounds, about 2,100 (0.66%) were called active. About 53% were inconclusive and are not listed. Calls come from the whole dose curve; as a rule, active = well fitted inhibition curve with a large enough effect in the signal ratio, with a control signal flat (not every such curve was filed as active); inconclusive = small, poorly fitted or top-dose-only effect, or effect the other way, or a change in a side signal; inactive = flat fitted curve, though single readings scatter; the % refers to the signal ratio. The entries come from a sample that favours actives as a whole.

Assay: qHTS Assay for Lipid Storage Modulators in Drosophila S3 Cells;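 for cell number change: cells counted by Cell Tracker Red CMTPX staining in the red channel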
Conditions: BODIPY lipid droplet fluorescence, 18-24 h, cells fed with added oleic acid; cell number change: measured here: cell count max response; series mostly up to 46.1 µM
Procedure, shortened: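 Laser-scanning cytometry quantifies lipid droplet accumulation (500–530 nm total intensity; droplet/cell object ratio) in oleic acid-fed (400 uM added) Drosophila S3 cells treated with a concentration series. 20 uM Triacsin C defined 100% inhibition.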
Potency is the fitted concentration of half-maximal effect.

| Structure (SMILES) | Potency | cell number change [%] |
| --- | --- | --- |
| O=C(CCN1CCCC1=O)NC1CCCc2c1cnn2-c1ccccc1F (configuration not stated) | inactive | 11 |
| Cc1cc(C)cc(-n2ccn(CC(=O)NCCc3ccccc3)c(=O)c2=O)c1 | inactive | -3.95 |
| CN1CCN(NC(=O)c2cc(-c3ccccn3)nc3ccccc23)CC1 | inactive | 28.4 |
| CC1(C)CC(=O)C=C(NCCc2ccc(S(N)(=O)=O)cc2)C1 | 29.1 µM (active) | 7.43 |
| COc1cccc(NS(=O)(=O)CC23CCC(CC2=O)C3(C)C)c1 (configuration not stated) | 3.66 µM (active) | -15 |
| C=CCNC(=S)NNC(=O)c1ccc(Br)cc1 | inactive | -6.86 |
| O=C(Nc1ccc(N2CCOCC2)cc1)C1CC1 | inactive | 20.3 |
| COc1cc(CO)cc(Br)c1OCC(=O)O | 2.06 µM (active) | 9.61 |
| CC(C)C(NS(=O)(=O)c1ccc2c3c(cccc13)C(=O)N2)C(=O)O (configuration not stated) | inactive | 15.8 |
| O=C(CCN1C(=O)[C@@H]2Cc3ccccc3CN2C1=O)N[C@H](C(=O)O)c1ccccc1 | inactive | 8.94 |
| COc1ccc(C(=O)/C=C/Nc2ccc(S(=O)(=O)Nc3cc(OC)nc(OC)n3)cc2)c(OC)c1 | 29.1 µM (active) | 34.2 |
| CCO[C@H]1OC(C(=O)N2CCCCCCC2)=C[C@@H](c2ccccc2)[C@@H]1CCCO | inactive | -2.78 |
| COc1ccc(OC)c(N(CC(=O)Nc2ccc(NC(C)=O)cc2)S(C)(=O)=O)c1 | inactive | 18.4 |
| COc1ccc(C(=O)OCCc2sc[n+](CC(=O)c3ccccc3)c2C)cc1 | inactive | 15.7 |
| O=C(CNc1cccc(S(=O)(=O)N2CCOCC2)c1)Nc1ccccc1F | inactive | 4.62 |
| CC(C)C(=O)Nc1ccccc1-c1nc2ccccc2[nH]c1=O | inactive | -27.6 |
| O=C(Nc1nc(-c2ccccn2)cs1)c1ccco1 | inactive | -10.5 |
| COCCNC(=O)Cn1nc(C(F)(F)F)c(Cl)c1C | inactive | -6.82 |
| CC1CN(C(=O)Cn2c(=O)oc3ccccc32)CC(C)O1 (configuration not stated) | inactive | 13.4 |
| COc1ccc(OCC(=O)N2CC3(C)CC2CC(C)(C)C3)cc1 (configuration not stated) | inactive | – |
| COC(=O)c1ccc(NS(=O)(=O)c2c(C)[nH]c(C)c2C(=O)N2CCCC2)cc1 | inactive | -16.1 |
| Cn1cnc(S(=O)(=O)N2CCN(c3cccc(C(F)(F)F)c3)CC2)c1 | inactive | 3.98 |
| O=C(COC(=O)C12CC3CC(CC(C3)C1)C2)Nc1ccc2[nH]c(=O)[nH]c2c1 | inactive | – |

| Structure (SMILES) | Potency | cell number change [%] |
| --- | --- | --- |
| CCOC(=O)N1CCN(CC(O)COc2ccc3c(c2)CCC3)CC1 (configuration not stated) | inactive | -3.83 |
| Cc1cc(C(=O)NCc2ccccc2)no1 | inactive | – |
| CC(NC(=O)CSc1n[nH]c(=O)n1C1CC1)C12CC3CC(CC(C3)C1)C2 (configuration not stated) | inactive | 7.42 |
| Cc1ccc(NC(=O)c2c(O)c3ccccc3n(C)c2=O)nc1 | inactive | -15.8 |
| C=CCN1C(=O)C2(OCCO2)c2cc(C)ccc21 | inactive | 5.32 |
| COC(=O)c1ccc(Cl)c(NC(=O)CN2CCN(C)CC2)c1 | 25.9 µM (active) | -16 |
| CN(CC(=O)Nc1ccc(Cl)c(Cl)c1)C(=O)CNC(=O)Cc1ccccc1 | inactive | -4.02 |
| C/C(=C\C(=S)Nc1ccccc1)Nc1ccccc1 | inactive | -10.3 |
| O=C(Nc1ccc(Cl)cc1)C1CCCN(c2ncnc3c2nc2n3CCCCC2)C1 (configuration not stated) | inactive | -19.1 |
| c1ccc(CCCNCC2COc3ccccc3O2)cc1 (configuration not stated) | inactive | 19.8 |
| O=C(O)CCCCCN1C(=O)/C(=C\c2ccncc2)SC1=S | 3.26 µM (active) | -19.2 |
| CC1(C)CC(=O)c2cc(NC(=O)c3ccccc3)c(=O)oc2C1 | inactive | 6.08 |
| CCOC(=O)c1nn(-c2ccc(Cl)cc2Cl)c(=N)c(C#N)c1C | 18.4 µM (active) | 4.21 |
| COc1ccc(NC2CCCN(C(=O)CSc3ccccc3)C2)cc1 (configuration not stated) | inactive | 3.54 |
| C[C@H](NC(=O)CCn1nnc2ccccc2c1=O)C(=O)O | inactive | -17.6 |
| Cc1cccc(-n2c(SCc3cc(=O)n4ccsc4n3)nc3ccccc32)c1 | 14.6 µM (active) | -9.74 |
| O=C1CN(C(=O)/C=C/c2cc(Br)ccc2F)CCN1 | inactive | 13.8 |
| O=C1C(Cl)=C(N2CCOCC2)C(=O)N1c1ccccc1F | inactive | -18.5 |
| Cc1ccccc1NC(=O)NC1(C(=O)NCCCN2CCOCC2)CCCCC1 | inactive | -17.7 |
| CN(C)C(=O)C(OC(=O)c1ccc2ccccc2n1)c1ccccc1 (configuration not stated) | inactive | 16.5 |
| OCC(O)C(O)C(O)C(O)C1NCCS1 (configuration not stated) | inactive | 16.2 |
| Cc1cccc(N2CCN(C(=O)CC(NC(=O)c3ccccc3Cl)c3ccccc3)CC2)c1C (configuration not stated) | 10.3 µM (active) | -1.65 |
